Test in all cases: DAPPL (digital affinity profiling via proximity ligation, sequencing); 10 mM Tris-HCl pH 7.5, 50 mM NaCl, 1 mM DTT, 4% glycerol, room temperature, 30 min; GST-TFs on glutathione beads, 16-mer random dsDNA library, 0.1% formaldehyde crosslink after washing; high values mean tight binding
One assay addresses T1, FEV (Homo sapiens, UniProt Q99581 1-238).
T1 sequence: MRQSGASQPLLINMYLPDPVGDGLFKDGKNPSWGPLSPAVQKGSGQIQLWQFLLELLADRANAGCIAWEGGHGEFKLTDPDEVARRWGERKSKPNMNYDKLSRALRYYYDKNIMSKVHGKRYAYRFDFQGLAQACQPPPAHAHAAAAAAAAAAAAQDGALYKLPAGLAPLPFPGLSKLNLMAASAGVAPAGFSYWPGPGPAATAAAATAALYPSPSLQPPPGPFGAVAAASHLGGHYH
The note with it: protein: recombinant; tags: N-terminal GST; dsDNA, one strand shown. The gist of the method:
(§1)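 After expression in yeast as GST fusions, human transcription factors were bound to glutathione beads, DNA-barcoded and mixed with a tag-only sample. The pools were incubated with 200 nmole of a 16-mer random double-stranded DNA library in Tris/NaCl/DTT/glycerol buffer (30 min, room temperature), washed and crosslinked with 0.1% formaldehyde. Proximity ligation with BsaI/T4 ligase ran for 1 h at 37 °C, before PCR amplification and sequencing on an Illumina NextSeq500. Binding signal is a hexamer's read frequency for a factor divided by its frequency for the tag-only sample.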

A further assay concerns the target ETV5 (Homo sapiens, UniProt P41161 1-510). The following applies: protein: recombinant; tags: N-terminal GST; dsDNA, one strand shown. In a few lines:
as §1

The next assay addresses HSF1 (Homo sapiens, UniProt Q00613 1-529). The following applies: protein: recombinant; tags: N-terminal GST; chain copies: 3; dsDNA, one strand shown. The gist of the method:
as §1

The target of the next assay is T2, SPIC (Homo sapiens, UniProt Q8N5J4 1-248).
T2 sequence: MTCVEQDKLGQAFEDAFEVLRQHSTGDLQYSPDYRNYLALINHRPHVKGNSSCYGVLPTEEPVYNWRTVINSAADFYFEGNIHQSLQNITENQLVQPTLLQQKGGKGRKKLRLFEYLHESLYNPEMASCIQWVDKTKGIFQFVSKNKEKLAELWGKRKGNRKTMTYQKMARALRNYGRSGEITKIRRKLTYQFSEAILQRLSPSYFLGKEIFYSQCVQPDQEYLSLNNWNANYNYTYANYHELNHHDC
The note with it: protein: recombinant; tags: N-terminal GST; dsDNA, one strand shown. In a few lines: as §1

Another assay concerns the target ELF4 (Homo sapiens, UniProt Q99607 1-663). The following applies: protein: recombinant; tags: N-terminal GST; dsDNA, one strand shown. In a few lines: as §1
Another assay addresses T3, ELK4 (Homo sapiens, UniProt P28324-2 1-405).
T3 sequence: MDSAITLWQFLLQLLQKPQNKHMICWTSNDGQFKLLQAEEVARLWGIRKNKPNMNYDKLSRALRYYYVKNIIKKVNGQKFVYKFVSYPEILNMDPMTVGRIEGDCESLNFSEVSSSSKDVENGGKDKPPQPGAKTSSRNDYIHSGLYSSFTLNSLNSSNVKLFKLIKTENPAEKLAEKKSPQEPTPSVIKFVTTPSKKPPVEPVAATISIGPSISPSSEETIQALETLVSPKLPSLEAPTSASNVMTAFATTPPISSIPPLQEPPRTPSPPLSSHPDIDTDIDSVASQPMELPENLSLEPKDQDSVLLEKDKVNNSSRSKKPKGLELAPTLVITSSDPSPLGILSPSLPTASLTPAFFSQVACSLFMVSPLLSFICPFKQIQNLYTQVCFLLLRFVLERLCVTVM
The note with it: protein: recombinant; tags: N-terminal GST; dsDNA, one strand shown. The gist of the method: as §1

Another assay addresses T4, ETV2 (Homo sapiens, UniProt O00321 1-342).
T4 sequence: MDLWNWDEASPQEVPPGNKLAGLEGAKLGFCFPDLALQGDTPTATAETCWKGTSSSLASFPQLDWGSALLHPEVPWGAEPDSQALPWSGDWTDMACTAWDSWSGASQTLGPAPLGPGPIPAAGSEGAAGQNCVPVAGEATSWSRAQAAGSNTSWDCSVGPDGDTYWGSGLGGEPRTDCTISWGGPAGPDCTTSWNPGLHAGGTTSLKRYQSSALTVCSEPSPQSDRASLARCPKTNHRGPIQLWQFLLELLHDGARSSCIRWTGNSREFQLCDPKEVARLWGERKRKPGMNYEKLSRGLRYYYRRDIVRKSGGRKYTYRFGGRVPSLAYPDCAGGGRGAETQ
The note with it: protein: recombinant; tags: N-terminal GST; dsDNA, one strand shown. The gist of the method:
as §1

A further assay addresses T5, ELF3 (Homo sapiens, UniProt P78545 1-371).
T5 sequence: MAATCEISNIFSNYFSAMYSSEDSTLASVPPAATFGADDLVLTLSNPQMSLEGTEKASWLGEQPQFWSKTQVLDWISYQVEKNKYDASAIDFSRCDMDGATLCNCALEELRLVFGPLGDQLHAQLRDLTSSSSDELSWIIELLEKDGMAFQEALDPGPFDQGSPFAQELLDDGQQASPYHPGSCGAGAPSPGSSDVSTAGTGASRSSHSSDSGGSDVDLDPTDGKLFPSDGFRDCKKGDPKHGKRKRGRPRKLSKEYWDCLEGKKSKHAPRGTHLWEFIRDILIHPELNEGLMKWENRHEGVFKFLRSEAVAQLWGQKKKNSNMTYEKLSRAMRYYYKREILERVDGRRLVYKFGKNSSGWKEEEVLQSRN
The note with it: protein: recombinant; tags: N-terminal GST; dsDNA, one strand shown. The gist of the method:
as §1

A further assay has as its target CRX (Homo sapiens, UniProt O43186 1-299). The following applies: protein: recombinant; tags: N-terminal GST; dsDNA, one strand shown. The gist of the method: as §1
A further assay concerns the target ETV1 (Homo sapiens, UniProt P50549 1-477). The following applies: protein: recombinant; tags: N-terminal GST; dsDNA, one strand shown. In a few lines: as §1
For a further assay, the target named is T6, ERF (Homo sapiens, UniProt P50548 1-548).
T6 sequence: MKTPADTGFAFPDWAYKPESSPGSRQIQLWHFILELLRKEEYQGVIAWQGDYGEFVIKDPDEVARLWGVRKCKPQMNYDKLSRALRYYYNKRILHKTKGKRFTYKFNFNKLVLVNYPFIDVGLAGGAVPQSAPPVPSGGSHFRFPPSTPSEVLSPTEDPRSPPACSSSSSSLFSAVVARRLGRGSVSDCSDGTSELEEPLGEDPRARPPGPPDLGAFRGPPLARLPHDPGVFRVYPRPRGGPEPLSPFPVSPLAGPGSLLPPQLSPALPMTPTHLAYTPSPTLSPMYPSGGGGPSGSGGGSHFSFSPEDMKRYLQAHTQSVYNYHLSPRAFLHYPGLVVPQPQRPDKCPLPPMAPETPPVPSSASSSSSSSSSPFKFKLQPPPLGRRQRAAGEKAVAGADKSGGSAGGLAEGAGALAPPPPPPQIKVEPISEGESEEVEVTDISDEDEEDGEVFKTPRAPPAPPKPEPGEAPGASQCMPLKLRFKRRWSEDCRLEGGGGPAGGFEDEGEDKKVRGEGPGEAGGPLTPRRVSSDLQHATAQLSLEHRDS
The note with it: protein: recombinant; tags: N-terminal GST; dsDNA, one strand shown. In a few lines:
as §1

The target in the next assay is T7, ETV3L (Homo sapiens, UniProt Q6ZN32 1-361).
T7 sequence: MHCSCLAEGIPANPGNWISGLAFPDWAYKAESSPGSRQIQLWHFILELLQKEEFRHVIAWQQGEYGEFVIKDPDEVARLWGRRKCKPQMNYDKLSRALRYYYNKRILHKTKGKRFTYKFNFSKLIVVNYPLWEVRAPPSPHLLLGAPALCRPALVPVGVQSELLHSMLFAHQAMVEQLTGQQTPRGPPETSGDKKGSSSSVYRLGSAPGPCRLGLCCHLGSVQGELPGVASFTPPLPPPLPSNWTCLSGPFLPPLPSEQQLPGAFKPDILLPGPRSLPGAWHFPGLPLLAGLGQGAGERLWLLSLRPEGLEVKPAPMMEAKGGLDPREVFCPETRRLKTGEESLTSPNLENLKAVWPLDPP
The following applies: protein: recombinant; tags: N-terminal GST; dsDNA, one strand shown. The gist of the method:
as §1

A further assay addresses T8, ETS2 (Homo sapiens, UniProt P15036 1-469).
T8 sequence: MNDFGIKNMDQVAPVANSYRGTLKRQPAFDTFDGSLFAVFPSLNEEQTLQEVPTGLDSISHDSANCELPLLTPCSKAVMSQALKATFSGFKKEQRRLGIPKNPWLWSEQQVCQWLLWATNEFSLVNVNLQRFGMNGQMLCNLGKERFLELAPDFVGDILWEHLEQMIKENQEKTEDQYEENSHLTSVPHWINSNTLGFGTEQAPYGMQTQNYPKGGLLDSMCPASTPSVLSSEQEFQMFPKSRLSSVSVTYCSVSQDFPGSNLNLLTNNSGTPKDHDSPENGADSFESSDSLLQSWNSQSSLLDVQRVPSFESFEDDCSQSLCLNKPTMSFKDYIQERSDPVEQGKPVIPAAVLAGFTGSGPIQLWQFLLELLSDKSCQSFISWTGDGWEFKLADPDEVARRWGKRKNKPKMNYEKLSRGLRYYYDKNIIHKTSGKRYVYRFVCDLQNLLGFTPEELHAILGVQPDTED
The note with it: protein: recombinant; tags: N-terminal GST; dsDNA, one strand shown. The gist of the method: as §1

Another assay deals with T9, SPDEF (Homo sapiens, UniProt O95238 1-335).
T9 sequence: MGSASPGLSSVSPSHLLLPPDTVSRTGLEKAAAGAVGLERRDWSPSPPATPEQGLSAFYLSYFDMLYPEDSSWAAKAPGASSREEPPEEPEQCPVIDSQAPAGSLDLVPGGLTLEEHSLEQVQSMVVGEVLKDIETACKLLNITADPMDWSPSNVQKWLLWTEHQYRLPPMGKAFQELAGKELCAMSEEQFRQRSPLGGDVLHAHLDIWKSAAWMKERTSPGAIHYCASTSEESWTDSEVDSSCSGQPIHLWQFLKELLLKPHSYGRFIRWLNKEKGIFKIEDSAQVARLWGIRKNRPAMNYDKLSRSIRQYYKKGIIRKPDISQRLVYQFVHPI
The following applies: protein: recombinant; tags: N-terminal GST; dsDNA, one strand shown. The gist of the method:
as §1

The next assay deals with T10, ETV7 (Homo sapiens, UniProt Q9Y603 1-341).
T10 sequence: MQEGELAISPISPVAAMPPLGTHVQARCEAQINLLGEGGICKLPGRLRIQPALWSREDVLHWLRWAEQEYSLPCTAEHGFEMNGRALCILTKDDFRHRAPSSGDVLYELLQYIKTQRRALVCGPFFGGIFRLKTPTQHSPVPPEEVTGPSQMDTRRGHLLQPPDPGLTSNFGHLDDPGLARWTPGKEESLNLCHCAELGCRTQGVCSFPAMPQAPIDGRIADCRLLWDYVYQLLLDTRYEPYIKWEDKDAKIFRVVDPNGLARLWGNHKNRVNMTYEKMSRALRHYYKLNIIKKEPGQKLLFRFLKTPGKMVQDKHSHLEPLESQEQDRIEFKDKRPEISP
The note with it: protein: recombinant; tags: N-terminal GST; dsDNA, one strand shown. In a few lines:
as §1

The next assay has as its target T11, ELF5 (Homo sapiens, UniProt Q9UKW6-2 1-255).
T11 sequence: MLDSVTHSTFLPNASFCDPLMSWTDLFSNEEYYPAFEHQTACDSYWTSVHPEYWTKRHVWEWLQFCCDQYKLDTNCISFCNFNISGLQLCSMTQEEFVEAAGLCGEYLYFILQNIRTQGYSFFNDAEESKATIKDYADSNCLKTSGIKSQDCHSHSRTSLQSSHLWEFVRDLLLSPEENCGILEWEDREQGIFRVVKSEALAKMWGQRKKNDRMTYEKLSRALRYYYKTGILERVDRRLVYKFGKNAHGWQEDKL
The note with it: protein: recombinant; tags: N-terminal GST; dsDNA, one strand shown. The gist of the method:
as §1

The target of another assay is T12, ETV3 (Homo sapiens, UniProt P41162-2 1-143).
T12 sequence: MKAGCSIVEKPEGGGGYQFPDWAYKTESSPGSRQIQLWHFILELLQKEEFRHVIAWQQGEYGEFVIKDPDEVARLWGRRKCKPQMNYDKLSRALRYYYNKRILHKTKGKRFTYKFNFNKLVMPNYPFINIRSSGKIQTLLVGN
The following applies: protein: recombinant; tags: N-terminal GST; dsDNA, one strand shown. In a few lines: as §1

A further assay addresses ETV6 (Homo sapiens, UniProt P41212 1-452). The following applies: protein: recombinant; tags: N-terminal GST; dsDNA, one strand shown. In a few lines: as §1

Sequence of ETV1 (P50549 whole entry): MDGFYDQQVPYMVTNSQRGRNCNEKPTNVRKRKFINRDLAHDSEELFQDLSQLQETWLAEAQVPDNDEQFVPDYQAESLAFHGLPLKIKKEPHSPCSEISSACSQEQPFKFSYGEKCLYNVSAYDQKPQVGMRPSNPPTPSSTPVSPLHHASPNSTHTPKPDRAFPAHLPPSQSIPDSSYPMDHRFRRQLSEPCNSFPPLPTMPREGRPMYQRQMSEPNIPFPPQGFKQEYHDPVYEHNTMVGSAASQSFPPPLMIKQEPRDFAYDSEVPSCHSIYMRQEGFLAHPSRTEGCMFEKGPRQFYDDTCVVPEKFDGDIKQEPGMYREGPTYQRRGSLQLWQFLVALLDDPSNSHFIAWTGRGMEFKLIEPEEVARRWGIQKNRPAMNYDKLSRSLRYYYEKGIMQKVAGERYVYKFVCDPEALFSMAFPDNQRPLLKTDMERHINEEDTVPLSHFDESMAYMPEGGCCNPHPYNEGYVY
Sequence of ETV5 (P41161 whole entry): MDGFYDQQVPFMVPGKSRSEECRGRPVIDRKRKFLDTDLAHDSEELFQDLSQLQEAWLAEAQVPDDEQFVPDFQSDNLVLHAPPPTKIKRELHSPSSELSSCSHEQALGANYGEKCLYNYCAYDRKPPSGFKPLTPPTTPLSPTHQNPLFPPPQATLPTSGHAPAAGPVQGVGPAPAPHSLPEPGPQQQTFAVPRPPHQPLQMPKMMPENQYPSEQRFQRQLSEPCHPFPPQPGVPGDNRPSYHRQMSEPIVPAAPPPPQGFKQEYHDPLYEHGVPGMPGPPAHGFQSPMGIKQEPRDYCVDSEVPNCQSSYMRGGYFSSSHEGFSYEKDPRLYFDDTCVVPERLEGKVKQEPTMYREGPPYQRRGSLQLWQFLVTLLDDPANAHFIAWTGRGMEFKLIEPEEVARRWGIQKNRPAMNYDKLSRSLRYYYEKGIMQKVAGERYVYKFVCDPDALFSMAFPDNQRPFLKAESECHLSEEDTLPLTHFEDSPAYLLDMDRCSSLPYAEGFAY
Sequence of ETV6 (P41212 whole entry): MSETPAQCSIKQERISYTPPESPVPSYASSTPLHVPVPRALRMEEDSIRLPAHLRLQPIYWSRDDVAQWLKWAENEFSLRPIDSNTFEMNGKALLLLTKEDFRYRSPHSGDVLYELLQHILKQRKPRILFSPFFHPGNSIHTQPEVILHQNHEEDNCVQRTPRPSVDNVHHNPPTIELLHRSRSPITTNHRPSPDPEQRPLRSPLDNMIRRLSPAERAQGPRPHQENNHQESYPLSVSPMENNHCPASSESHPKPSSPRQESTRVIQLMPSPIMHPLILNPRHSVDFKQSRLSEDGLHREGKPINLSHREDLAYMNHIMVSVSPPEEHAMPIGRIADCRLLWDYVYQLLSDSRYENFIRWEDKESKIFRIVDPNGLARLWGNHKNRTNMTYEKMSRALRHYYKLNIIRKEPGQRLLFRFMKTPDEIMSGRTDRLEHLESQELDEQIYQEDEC
Sequence of CRX (O43186 whole entry): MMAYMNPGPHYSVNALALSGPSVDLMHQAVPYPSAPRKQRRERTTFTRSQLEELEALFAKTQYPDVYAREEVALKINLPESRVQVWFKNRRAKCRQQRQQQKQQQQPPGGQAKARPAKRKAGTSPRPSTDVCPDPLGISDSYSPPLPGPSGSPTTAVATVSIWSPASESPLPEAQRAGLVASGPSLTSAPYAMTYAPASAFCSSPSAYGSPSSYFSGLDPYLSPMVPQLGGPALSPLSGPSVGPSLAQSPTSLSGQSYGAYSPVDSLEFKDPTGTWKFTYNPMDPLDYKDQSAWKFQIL
Sequence of ELF4 (Q99607 whole entry): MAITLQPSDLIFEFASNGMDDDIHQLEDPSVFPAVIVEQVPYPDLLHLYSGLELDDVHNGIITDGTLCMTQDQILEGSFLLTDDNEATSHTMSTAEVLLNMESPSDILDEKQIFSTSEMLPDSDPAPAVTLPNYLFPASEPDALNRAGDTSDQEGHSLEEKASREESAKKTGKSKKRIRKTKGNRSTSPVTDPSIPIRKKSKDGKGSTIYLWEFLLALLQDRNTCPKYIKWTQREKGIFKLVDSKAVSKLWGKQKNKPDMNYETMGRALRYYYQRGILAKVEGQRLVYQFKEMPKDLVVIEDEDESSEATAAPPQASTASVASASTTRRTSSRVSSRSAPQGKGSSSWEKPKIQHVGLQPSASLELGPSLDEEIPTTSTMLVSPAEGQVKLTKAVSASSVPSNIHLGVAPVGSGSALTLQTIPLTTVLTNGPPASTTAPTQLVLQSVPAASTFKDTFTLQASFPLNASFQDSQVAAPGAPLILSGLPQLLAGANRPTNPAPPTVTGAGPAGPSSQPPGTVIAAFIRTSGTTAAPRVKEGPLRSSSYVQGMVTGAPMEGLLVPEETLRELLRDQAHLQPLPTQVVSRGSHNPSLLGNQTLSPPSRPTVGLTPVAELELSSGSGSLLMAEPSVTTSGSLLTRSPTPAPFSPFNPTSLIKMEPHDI
Sequence of HSF1 (Q00613 whole entry): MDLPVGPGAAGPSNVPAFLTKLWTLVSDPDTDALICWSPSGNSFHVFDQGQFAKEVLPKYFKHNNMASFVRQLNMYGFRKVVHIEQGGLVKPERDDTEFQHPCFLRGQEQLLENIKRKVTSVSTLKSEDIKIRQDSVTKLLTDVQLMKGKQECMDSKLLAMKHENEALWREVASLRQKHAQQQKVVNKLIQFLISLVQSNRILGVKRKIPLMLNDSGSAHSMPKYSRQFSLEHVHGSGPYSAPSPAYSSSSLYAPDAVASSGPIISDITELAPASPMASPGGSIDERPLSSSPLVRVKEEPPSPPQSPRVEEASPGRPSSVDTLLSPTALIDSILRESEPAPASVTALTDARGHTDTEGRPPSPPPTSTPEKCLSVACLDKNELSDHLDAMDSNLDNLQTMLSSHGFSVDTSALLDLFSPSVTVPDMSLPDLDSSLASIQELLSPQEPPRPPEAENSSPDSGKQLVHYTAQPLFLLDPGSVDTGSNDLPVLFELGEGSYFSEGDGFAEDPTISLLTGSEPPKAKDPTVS

As to TCCTAA, the binding signal with FEV is 1.41 fold enrichment (6-mer frequency, TF over GST control); with ETV5, 1.4 fold enrichment (6-mer frequency, TF over GST control); in the assay with HSF1, 1.66 fold enrichment (6-mer frequency, TF over GST control); with SPIC, 1.38 fold enrichment (6-mer frequency, TF over GST control); with ELF4 it was 1.44 fold enrichment (6-mer frequency, TF over GST control); in the assay with ELK4, 1.39 fold enrichment (6-mer frequency, TF over GST control). Moreover, the binding signal with ETV2 is 1.47 fold enrichment (6-mer frequency, TF over GST control); with ELF3 it was 1.57 fold enrichment (6-mer frequency, TF over GST control); with CRX, 2.09 fold enrichment (6-mer frequency, TF over GST control); with ETV1 it was 1.32 fold enrichment (6-mer frequency, TF over GST control); with ERF it was 1.55 fold enrichment (6-mer frequency, TF over GST control); with ETV3L, 1.36 fold enrichment (6-mer frequency, TF over GST control). Also, the binding signal with ETS2 is 1.49 fold enrichment (6-mer frequency, TF over GST control); with SPDEF, 1.6 fold enrichment (6-mer frequency, TF over GST control); in the assay with ETV7 it was 1.48 fold enrichment (6-mer frequency, TF over GST control); with ELF5 it was 1.5 fold enrichment (6-mer frequency, TF over GST control); with ETV3, 1.45 fold enrichment (6-mer frequency, TF over GST control); in the assay with ETV6, 1.55 fold enrichment (6-mer frequency, TF over GST control).

The values are drawn from article PMC7862700, “An all-to-all approach to the identification of sequence-specific readers for epigenetic DNA modifications on cytosine”.
